The list is not random: actives were taken first. Their share in the collection is about 2.3%.
CHRM1 agonist = agonists of human M1 muscarinic receptor. P11229. CHO-K1 hM1, Fluo-8 calcium fluorescence, agonist mode; 0% DMSO, 100% acetylcholine EC100. activation, % at 3 µM. hit rate 0.33% among 360,000. AID 588814;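 active means activation above the run's mean compound activation plus 3 SD, cut at about 16% in these data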;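 further: peak over basal fluorescence ratio within a 140 s kinetic read after compound addition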
Target sequence (P11229 whole entry, looked up): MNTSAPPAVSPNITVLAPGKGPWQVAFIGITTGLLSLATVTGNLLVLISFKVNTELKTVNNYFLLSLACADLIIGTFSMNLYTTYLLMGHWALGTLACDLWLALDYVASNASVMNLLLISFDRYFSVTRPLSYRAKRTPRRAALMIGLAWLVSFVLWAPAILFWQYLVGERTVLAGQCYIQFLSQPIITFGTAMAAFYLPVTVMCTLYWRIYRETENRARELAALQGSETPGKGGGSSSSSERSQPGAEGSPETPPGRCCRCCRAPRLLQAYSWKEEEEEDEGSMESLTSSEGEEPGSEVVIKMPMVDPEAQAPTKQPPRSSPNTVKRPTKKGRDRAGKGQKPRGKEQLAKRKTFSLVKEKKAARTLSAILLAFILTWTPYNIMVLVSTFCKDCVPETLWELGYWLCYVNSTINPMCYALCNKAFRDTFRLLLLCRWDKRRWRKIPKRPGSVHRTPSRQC
CHO-K1 Ca antag = counter-screen for M1 antagonists: effect in parental CHO-K1 cells. hit rate 0.6% among 360,000. inhibition, % at 3 µM. ATP-induced calcium, Fluo-8 fluorescence;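 active means inhibition above a per-plate cutoff, the plate's mean sample inhibition plus 3 SD, cut at about 24% in these data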;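 further: 0% = DMSO plus EC80 ATP and 100% = DMSO alone without ATP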
M1 ag parental = counter-screen for M1 agonists: effect in parental CHO-K1 cells | AID 602248 | hit rate 0.48% among 360,000 | Fluo-8 calcium fluorescence; scaled to maximal ATP response, vehicle zero | activation, % at 3 µM; in the data active means activation above about 15%;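 further: untransfected CHO-K1 host cells lacking M1 receptor as counterscreen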
CHO-K1 Ca PAM = counter-screen for M1 PAMs: effect in parental CHO-K1 cells; activation, % at 3 µM; hit rate 0.02% among 360,000; ATP EC20, Fluo-8 calcium fluorescence; 0% at ATP EC20, 100% at ATP max; AID 602247;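 active means activation above the run cutoff, the mean activation of all test compounds plus 3 SD, cut at about 40% in these data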;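 further: peak over basal fluorescence ratio in a 140 s read after ATP addition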
M1 antag = human CHRM1 antagonism; hit rate 1.3% among 360,000; P11229; CHO-K1 hM1, Fluo-8 calcium fluorescence, ACh EC80 antagonist; AID 588852; inhibition, % at 3 µM;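 active means percent inhibition above its own plate's cutoff, namely the mean of that plate's compound wells plus 3 SD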;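 further: peak over basal fluorescence ratio during 140 s after agonist addition; 0% = ACh EC80 plus DMSO and 100% = DMSO alone without agonist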
M1 PAM = positive allosteric modulators of human M1 muscarinic receptor. hit rate 0.088% among 360,000. activation, % at 3 µM. CHO-K1 hM1, Fluo-8 calcium fluorescence, ACh EC20; 0% = ACh EC20, 100% = maximal ACh; in the data active means activation above about 19%, passing the limit was not always enough
* = called active by the depositor.

What do the screens show for `O=C(NCC1OCCCN1S(=O)(=O)c1cc(F)ccc1F)C(=O)NC1CCCCCC1` (centres undefined)?
CHRM1 agonist: -4; CHO-K1 Ca antag: 32*; M1 ag parental: 2; CHO-K1 Ca PAM: 2; M1 antag: 3; M1 PAM: -3

Results for Cn1c(=O)[nH]c(=O)c2c1nc(N1CCN(Cc3ccccc3)CC1)n2CCSc1ncccn1 ?
CHRM1 agonist: -5; CHO-K1 Ca antag: 4; M1 ag parental: 5; CHO-K1 Ca PAM: 3; M1 antag: 33*; M1 PAM: -14

Results for O=C1c2cccc3c(O)ccc(c23)C(=O)N1c1ccc(Cl)cc1 ?
CHRM1 agonist: 78*; CHO-K1 Ca antag: 7; M1 ag parental: 18*; CHO-K1 Ca PAM: -20; M1 antag: 45*; M1 PAM: -30

Results for CCC(=O)NC(=S)Nc1ccc(S(=O)(=O)NC(C)=O)cc1 ?
CHRM1 agonist: -1; CHO-K1 Ca antag: 29*; M1 ag parental: 0; CHO-K1 Ca PAM: -12; M1 antag: 13; M1 PAM: -7

What do the screens show for `C[C@@H](NC(=O)c1nc[nH]c1C(=O)NCC(=O)OCc1ccccc1)c1ccccc1`?
CHRM1 agonist: -2; CHO-K1 Ca antag: -1; M1 ag parental: 8; CHO-K1 Ca PAM: -9; M1 antag: 33*; M1 PAM: -13

What do the screens show for `CCN(CC)c1ccc(/C=C/c2ccc3ccc(OC)cc3[n+]2CC)cc1`?
CHRM1 agonist: 3; CHO-K1 Ca antag: 57*; M1 ag parental: 11; CHO-K1 Ca PAM: -25; M1 antag: 48*; M1 PAM: -14

What do the screens show for `C[C@@H]1C(=O)OC[C@H]1NC(=O)OCc1ccccc1`?
CHRM1 agonist: -3; CHO-K1 Ca antag: -6; M1 ag parental: 2; CHO-K1 Ca PAM: 8; M1 antag: -2; M1 PAM: 10

Results for CCCc1noc2c1C(c1cc(Br)ccc1F)C(C#N)=C(N)N2 (centres undefined) ?
CHRM1 agonist: -5; CHO-K1 Ca antag: -23; M1 ag parental: 1; CHO-K1 Ca PAM: 2; M1 antag: -10; M1 PAM: 9

How did COc1ccc(/C=N/n2cncn2)cc1Cn1nc(C)c([N+](=O)[O-])c1C do in these assays?
CHRM1 agonist: -6; CHO-K1 Ca antag: -16; M1 ag parental: 0; CHO-K1 Ca PAM: 12; M1 antag: -6; M1 PAM: 4

Results for O=S(=O)([O-])CCC[N+]1(CC#Cc2ccccc2)CCCCC1 ?
CHRM1 agonist: -3; CHO-K1 Ca antag: -13; M1 ag parental: 1; CHO-K1 Ca PAM: 16; M1 antag: -3; M1 PAM: 2

Results for CCOC(=O)N1CCN(S(=O)(=O)c2ccc(Cl)cc2)CC1 ?
CHRM1 agonist: 1; CHO-K1 Ca antag: -4; M1 ag parental: 1; CHO-K1 Ca PAM: 7; M1 antag: -14; M1 PAM: 11

Results for CCCCNc1c(-c2ccc(OC)c(SC3CCCCC3)c2)nc2ccc(C)cn12 ?
CHRM1 agonist: 1; CHO-K1 Ca antag: 33*; M1 ag parental: 8; CHO-K1 Ca PAM: -18; M1 antag: 49*; M1 PAM: -16

How did COC(=O)C(Cc1ccccc1)NC(=S)NC(=O)c1ccccc1 (centres undefined) do in these assays?
CHRM1 agonist: -7; CHO-K1 Ca antag: -16; M1 ag parental: 0; CHO-K1 Ca PAM: 9; M1 antag: -16; M1 PAM: 1

Results for CC1CCN(C(=O)CCn2c(=O)oc3ccc(Cl)cc32)CC1 ?
CHRM1 agonist: 2; CHO-K1 Ca antag: 6; M1 ag parental: 0; CHO-K1 Ca PAM: -1; M1 antag: -22; M1 PAM: 28*

What do the screens show for `Cc1nnc(SCC(=O)Nc2nc(-c3ccc(F)cc3)cs2)[nH]c1=O`?
CHRM1 agonist: -4; CHO-K1 Ca antag: -3; M1 ag parental: 0; CHO-K1 Ca PAM: -1; M1 antag: 5; M1 PAM: -2

What do the screens show for `Cc1ccc2c(c1)C(=O)N1[C@H]3c4cc(C)ccc4OC[C@@H]3[C@H](c3ccccc3)[C@]1(C)C(=O)N2`?
CHRM1 agonist: -5; CHO-K1 Ca antag: 14; M1 ag parental: 0; CHO-K1 Ca PAM: -14; M1 antag: 48*; M1 PAM: -25

Results for O=C(c1ccc(-c2ccccc2)cc1)C1CCCN(Cc2ccncc2)C1 (centres undefined) ?
CHRM1 agonist: -13; CHO-K1 Ca antag: 1; M1 ag parental: 8; CHO-K1 Ca PAM: 15; M1 antag: 11; M1 PAM: -16

Screens deposited in PubChem by The Scripps Research Institute Molecular Screening Center.
